Several values for one entry are separate records, joined by “and”; a condition that tells them apart may be missing. Equal values may be shown once. Records with an inconclusive call do not appear. A number with no mark means an inactive call. Activity calls are given as the source filed them. Calls follow the shape of the dose curve; as a rule, active = well fitted activation curve with a large enough effect; inconclusive = small, poorly fitted or top-dose-only effect; inactive = no such curve, though single readings can be large or run the other way.
These compounds were tested against Cellular tumor antigen p53 (Homo sapiens) (UniProt P04637) (assay: Primary qHTS for small molecule compounds that upregulate eGFP-tagged delta133p53alpha (in N-terminal) cells. (AID 2060322; also: nearly all actives have a fitted effect of over 75% in size;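 as to activation: cells pre-induced with doxycycline then dosed without doxycycline; series mostly up to about 56 µM; 0% = DMSO vehicle and 100% = reference activator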)). Details: NCI-H358 eGFP-delta133p53alpha fluorescence, 24 h; activation: stronger effect = higher value.
Chain of Cellular tumor antigen p53 (Homo sapiens) (P04637 whole entry, looked up): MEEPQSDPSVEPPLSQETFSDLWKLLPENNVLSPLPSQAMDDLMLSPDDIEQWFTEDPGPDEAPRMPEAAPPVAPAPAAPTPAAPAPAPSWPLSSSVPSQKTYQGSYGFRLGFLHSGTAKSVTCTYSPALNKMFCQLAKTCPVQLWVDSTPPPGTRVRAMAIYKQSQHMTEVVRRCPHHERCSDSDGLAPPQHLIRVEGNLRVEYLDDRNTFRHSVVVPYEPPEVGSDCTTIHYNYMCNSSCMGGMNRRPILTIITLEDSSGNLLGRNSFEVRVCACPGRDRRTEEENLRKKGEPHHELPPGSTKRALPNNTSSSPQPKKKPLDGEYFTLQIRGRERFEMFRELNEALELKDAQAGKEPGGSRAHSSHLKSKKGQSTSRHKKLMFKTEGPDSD
How it was run: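 NCI-H358 cells pre-induced 24 h with 10 ng/ml doxycycline for eGFP-delta133p53alpha, plated dox-free and exposed 24 h at 37C to titrated compounds. Fixed, Hoechst-stained; gated GFP peak intensity by laser scanning cytometry, normalized to DMSO (0%) and 57.5 uM 5-azacytidine (100%).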
In the case of `CN1CCc2cc3c(cc2[C@H]1[C@@H]1OC(=O)c2c1ccc1c2OCO1)OCO3`, the activation is reported as -11%.
`CC(N[C@H]1C[C@H]1c1ccccc1)c1ccc2c(c1)OCCO2` (stereo not given in full) was tested, and the activation was -13.9% and -18.6%.
With `Clc1ccc([C@]23CNC[C@H]2C3)cc1Cl` the activation was -21.7%.
For `C[C@]12CC[C@H](O[C@@H]3O[C@H](CO)[C@@H](O)[C@H](O)[C@H]3O[C@@H]3O[C@H](CO)[C@@H](O)[C@H](O)[C@H]3O)CC1=CC[C@@H]1[C@@H]2CC[C@]2(C)[C@@H](C3=CC(=O)OC3)CC[C@]12O`, the activation was 8.93%.
With `CC(C)(O)[C@H]1O[C@H]2CC[C@@]3(C)[C@@](O)(CC[C@H]4Cc5c([nH]c6ccccc56)[C@@]43C)C2=CC1=O` the activation was 3.82%.
For `CN1C(=O)N(c2ccc(C#N)c(C(F)(F)F)c2)C(=O)[C@@]1(CO)c1ccccc1`, the activation was -3.67%.
`CCOc1ccc(Oc2ccc(OCc3cc(F)ccc3F)cc2)c(N)c1` gave an activation of 3.57%.
In the case of `CC[C@@H]1/C=C/C=C/C[C@H](C)C(O)[C@](C)(O)C(=O)[C@H](C)C(O)[C@H](C)C(=O)[C@H](C)[C@@H](O)[C@H](C)/C=C/C(=O)O[C@H]2[C@@H](C)[C@@H](CC1)O[C@]1(O[C@H](C[C@H](C)O)[C@H](C)CC1=O)[C@@H]2C` (stereo not given in full), the activation is reported as -12.2%.
`N#CC(OC1OC(COC2OC(CO)C(O)C(O)C2O)C(O)C(O)C1O)c1ccccc1` (stereo not given) gave an activation of 8.4%.
With `CC(=O)OC[C@]12C[C@H](O)C(C)=C[C@H]1O[C@@H]1[C@H](O)[C@@H](OC(C)=O)[C@@]2(C)[C@]12CO2` the Potency was 0.083 µM (active).
With `Cc1sc2c(c1C)C(c1ccc(Cl)cc1)=NC(CC(=O)OC(C)(C)C)c1nnc(C)n1-2` (stereo not given) the activation was 7.64%.
In the case of `CN(CC[C@H](N)CC(=O)N[C@H]1C=C[C@@H](n2ccc(N)nc2=O)O[C@@H]1C(=O)O)C(=N)N`, the activation is reported as 7.14%.
Compound `C=CCN1CCC2(C)c3cc(O)ccc3C[C@H]1[C@H]2C` has an activation of -5%.
With `CC[C@H]1C[C@H]2[C@@H]3CCC4=CC(=O)CC[C@@H]4[C@H]3CC[C@]2(C)[C@H]1O` the activation was 5.67%.
With `C/C1=C/[C@@H](C)C/C=C/[C@H]2[C@@H]3O[C@]3(C)[C@@H](C)[C@H]3[C@H](Cc4c[nH]c5ccccc45)NC(=O)[C@]32C(=O)/C=C\C(=O)[C@@H]1O` the Potency was 11.7 µM (active).
With `CN1CCN(c2nc3ccccc3nc2Cl)CC1` the activation was 1%.
For `COC1CC(O[C@H]2CC[C@@]3(C)C(=CCC4C3C(O)[C@@H](O)[C@]3(C)[C@@H](C(C)=O)CC[C@]43O)C2)OC(C)C1OC1CC(OC)C(OC2OC(C)C(O)C(O)C2O)C(C)O1` (stereo not given in full), the activation was -14.5%.
In the case of `C=C(C)[C@@H]1[C@H]2OC(=O)[C@H]1[C@]1(O)C[C@H]3O[C@]34C(=O)O[C@H]2[C@]14C`, the activation is reported as 4.33%.
`O=C(N[C@H]1N=C(c2ccccc2F)c2cccc3c2N(CC3)C1=O)c1cc2ccccc2[nH]1` showed an activation of 6.33%.
In the case of `COC(=O)C12C(=O)C(C)(O)C(=O)C1(C)C(C)=CC1C34CCC(OC3=O)C(C)(CO)C4CCC12C` (stereo not given), the activation is reported as -16.8%.
Compound `Oc1ccc2c(c1)C13CCCC[C@H]1[C@@H](C2)N(CC1CCC1)CC3` has an activation of 12.3%.
`CC1=CC2/C=C(\C)CCC(O)C(O)/C=C/C(=O)OC23C(=O)NC(CC(C)C)C3C1C` (stereo not given) gave an activation of 0.763%.
`COCC(C(=O)OC1CC2CCC(C1)N2C)c1ccccc1` (stereo not given) showed an activation of 4.33%.
For `COc1ccc2c3c4n(c2c1)[C@@H](C=C(C)C)OOC(C)(C)C[C@@H]4N1C(=O)[C@@H]2CCCN2C(=O)[C@]1(O)[C@H]3OCC=C(C)C`, the activation was 15.3%.
Compound `CCCCCCC1C(=O)O[C@H](C)[C@H](NC(=O)c2cccc(NC=O)c2O)C(=O)O[C@@H](C)[C@@H]1OC(=O)CC(C)C` (stereo not given in full) has an activation of -5.67%.
Compound `CC[C@@H](C)[C@H]1C(=O)O[C@H](C(C)C)C(=O)N(C)[C@@H](C(C)C)C(=O)O[C@H](C(C)C)C(=O)N(C)[C@@H](C(C)C)C(=O)O[C@H](C(C)C)C(=O)N1C` has an activation of -17.6%.
With `CC[C@@H]1C[C@H]2CC[C@H](O2)[C@H](C)C(=O)O[C@@H](C)C[C@@H]2CC[C@@H](O2)[C@@H](C)C(=O)O[C@H](C)C[C@H]2CC[C@H](O2)[C@H](C)C(=O)O[C@@H](C)C[C@@H]2CC[C@@H](O2)[C@@H](C)C(=O)O1` the activation was -13.7%.
`CO[C@@H]1[C@@H](O)[C@@H](O[C@H]2CC[C@]3(C=O)C4CC[C@]5(C)[C@@H](C6=CC(=O)OC6)CC[C@]5(O)[C@@H]4CC[C@H]3C2)O[C@@H](C)[C@H]1O[C@@H]1O[C@H](CO[C@@H]2O[C@H](CO)[C@@H](O)[C@H](O)[C@H]2O)[C@@H](O)[C@H](O)[C@H]1O` (stereo not given in full) showed an activation of -9.92%.
`CN1C(=O)c2ccccc2NC(=O)C1Cc1ccccc1` (stereo not given) gave an activation of -18.3%.
In the case of `C[C@@](O)(COc1ccc(C#N)cc1)C(=O)Nc1ccc(C#N)c(C(F)(F)F)c1`, the activation is reported as -6.21%.
For `CC12CCC3C(CCC4(O)CC(O)CCC34C=O)C1(O)CCC2C1=CC(=O)OC1` (stereo not given), the Potency was 10.7 µM (active).
For `CC1=C[C@H]2O[C@@H]3[C@H](O)[C@@H](O)[C@](C)([C@@]2(CO)C[C@@H]1O)[C@]31CO1`, the Potency was 7.57 µM (active).
Compound `CNC(=O)c1cc(C#N)cc(C)c1NC(=O)c1cc(Br)nn1-c1ncccc1Cl` has an activation of 18.3%.
`COC(=O)[C@@]1(C)C(=O)C=C[C@]2(C)c3c(O)cc(C(C)C)cc3[C@H](O)[C@@H](OC(C)=O)C12` (stereo not given in full) gave an activation of -3.05%.
For `C=C1C(=O)OC2/C=C(\COO)CC/C=C(\COC(C)=O)CC(OC(=O)C(C)CC)C12` (stereo not given), the Potency was 9.28 µM (active).
`COC1CC(O[C@H]2CC[C@]3(C=O)C4CC[C@]5(C)[C@@H](C6=CC(=O)OC6)CC[C@]5(O)[C@@H]4CC[C@@H]3C2)OC(C)C1O[C@@H]1O[C@H](CO)[C@@H](O[C@@H]2O[C@H](CO)[C@@H](O)[C@H](O)[C@H]2O)[C@H](O)[C@H]1O` (stereo not given in full) was tested, and the Potency was 3.21 µM (active).
Work on `COc1cc2c(cc1OC)[C@@]13CCN4CC5=CCO[C@H]6CC(=O)N2[C@H]1[C@H]6[C@H]5C[C@H]43` yielded an activation of -22.1%.
For `C=C(C)C(=O)O[C@H]1[C@@H]2[C@H](C)C(=O)O[C@@H]2C[C@@H](C)[C@@H]2C=CC(=O)[C@]21C`, the Potency was 13.2 µM (active).
`CC(=O)C1CCC2C3CCC4C[C@@H](O)CCC4(C)C3CCC12C` (stereo not given in full) was tested, and the activation was -2.33%.
In the case of `CCCC[N+]1(C)[C@@H]2CC(OC(=O)[C@H](CO)c3ccccc3)C[C@H]1[C@@H]1O[C@@H]12` (stereo not given in full), the activation is reported as -28.8% and -9.82%.

— PubChem BioAssay (NCATS)
Potency is read from the fitted curve at half-maximal effect.
